Assay outcomes as filed in PubChem BioAssay.
DT40 TDP1 no CPT: qHTS for Inhibitors of human tyrosyl-DNA phosphodiesterase 1 (TDP1): qHTS in cells in absence of CPT. Potency, µM (doses to about 46.2 µM), without a hit: top-dose activity change, negative = growth inhibition, actives largely listed as inhibitors. DT40 Tdp1-/- hTDP1 cells, no CPT, ATP luminescence, 48 h. actives 15% (n = 420,000); note: potency is the fitted concentration of half-maximal effect; % is set by controls: 0 for no effect and ±100 for the full control effect; nearly all actives have a fitted effect of over 55% in size
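Stably hTDP1-transfected Tdp1-null chicken DT40 cells were treated with library compounds minus camptothecin and grown for at least 48 hr at 37 °C, after which cellular ATP was quantified by luminescence.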
IL-1B inflam inh: inhibitors of inflammasome signaling (IL-1 beta secretion); activity change, % at 57.5 µM; AID 743279; actives 4.7% (n = 360,000); THP-1 LPS/ATP IL-1B secretion, AlphaLISA, 16 h; active compounds read low; in the data active = activity change below about -50%; inconclusive = mostly about -30% to -49%; note: % is set by controls: 0 for no effect and ±100 for the full control effect
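THP-1 cells pretreated 1 hr with compounds (up to 57.5 uM final), then stimulated with LPS (250 ng/mL final) plus ATP (1.25 mM final); secreted IL-1B measured by AlphaLISA after 16 hr, decreased signal indicating inhibition.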
TGFb SMAD3 inh: inhibitors of TGF-b signaling | actives 1.2% (n = 410,000) | HepG2 CAGA-GFP TGF-b/SMAD3 reporter, GFP fluorescence, 18 h; TGF-beta stimulated, 500 pg/mL final | Potency, µM (doses to about 46.1 µM), for inactives: top-dose activity, negative = inhibition, actives largely listed as inhibitors | AID 588855; note: potency is the fitted concentration of half-maximal effect; % is set by controls: 0 for no effect and ±100 for the full control effect; nearly all actives have a fitted effect of over 65% in size
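Inhibition of TGF-beta-driven CAGA-GFP reporter expression in HEPG2 cells is measured by cellular GFP fluorescence after 18 h stimulation with 500 pg/mL recombinant TGF-beta in 1% FBS medium at 37 degrees C.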
HepG2 tox: HepG2 cytotoxicity, counter-screen for TGF-b inhibitors; HepG2 CAGA-GFP viability, ATP luminescence, 18 h; Potency, µM (series often up to 46.1 µM), without a hit: top-dose activity change, negative = cytotoxicity, actives largely listed as cytotoxic; actives 0.76% (n = 410,000); AID 588856; note: potency is the fitted concentration of half-maximal effect
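HepG2 CAGA-GFP cells (1000/well, DMEM with 1% FBS) received compound, then TGF-beta at 500 pg/mL final, and were incubated 18 hours at 37 degrees C. Viability was read by CellTiter-Glo luminescence. Media-only wells were set as complete cell-killing and DMSO as no toxicity.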
TDP1 cell CPT: DT40-hTDP1 cell growth loss with CPT. chicken DT40 Tdp1-/-;hTDP1 cells + 20 nM CPT, ATP luminescence, 48 h. actives 12% (n = 420,000). Potency, µM (top dose mostly 46.2 µM), for the others: at the highest dose activity change, negative = growth inhibition, actives largely listed as inhibitors; note: potency is the fitted concentration of half-maximal effect; % is set by controls: 0 for no effect and ±100 for the full control effect; nearly all actives have a fitted effect of over 55% in size
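Cell growth measured by CellTiter-Glo luminescence after a minimum 48 h, 37 C compound exposure with 20 nM CPT in Tdp1-knockout DT40 cells stably expressing hTDP1, seeded 400/well; qHTS titration format.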
TDP1 inh: blocks human tyrosyl-DNA phosphodiesterase 1; Q9NUW8; recombinant TDP1, AlphaScreen DNA substrate cleavage; Potency, µM (titrated, usually from 130 µM), for inactives: at the top dose activity change, negative = inhibition, most hits filed as inhibitors; actives 0.28% (n = 350,000); AID 485290; note: potency is the fitted concentration of half-maximal effect; % is set by controls: 0 for no effect and ±100 for the full control effect; nearly all actives have a fitted effect of over 40% in size
Target sequence (Q9NUW8 whole entry, looked up): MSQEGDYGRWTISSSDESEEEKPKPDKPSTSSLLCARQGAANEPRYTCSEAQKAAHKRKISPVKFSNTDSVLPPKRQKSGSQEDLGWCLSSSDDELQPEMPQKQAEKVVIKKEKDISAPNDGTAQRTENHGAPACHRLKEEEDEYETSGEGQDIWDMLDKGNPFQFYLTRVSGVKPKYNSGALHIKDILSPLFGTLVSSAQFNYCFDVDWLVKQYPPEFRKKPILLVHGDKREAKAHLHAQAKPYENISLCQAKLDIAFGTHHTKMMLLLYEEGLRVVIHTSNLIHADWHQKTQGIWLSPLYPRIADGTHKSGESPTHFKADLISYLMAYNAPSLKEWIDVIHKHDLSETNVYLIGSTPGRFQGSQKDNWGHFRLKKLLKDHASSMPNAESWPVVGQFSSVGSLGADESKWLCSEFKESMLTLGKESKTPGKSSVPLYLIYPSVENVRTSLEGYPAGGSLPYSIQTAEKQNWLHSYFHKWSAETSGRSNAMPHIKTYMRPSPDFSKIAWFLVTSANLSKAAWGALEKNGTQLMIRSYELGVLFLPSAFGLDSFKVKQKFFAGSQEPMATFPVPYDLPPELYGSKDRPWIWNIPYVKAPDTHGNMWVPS
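Recombinant E. coli-expressed Tdp1 (1 nM) preincubated with compound 15 min at RT, then 5'-biotin/3'-phosphotyrosine-FITC DNA substrate (15 nM) added for 5 min. AlphaScreen beads (10 ug/ml) added, 10 min RT; tyrosine-FITC cleavage read as signal loss.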
* = called active by the depositor. In the library only some 18% were active in any assay of this set; here they are far more common. Unless noted, calls come from the whole dose curve; as a rule, active = well fitted curve in the direction sought with a large enough effect; inconclusive = small, poorly fitted or top-dose-only effect, or another doubt; inactive = no such curve, though single readings can be large; an effect the other way counts as inactive or inconclusive.

`COc1ccc(CN(C(=O)c2ccc(OCC(C)C)cc2)C2CCS(=O)(=O)C2)cc1` (configuration not stated) gave DT40 TDP1 no CPT inconclusive, TGFb SMAD3 inh 0%, HepG2 tox -32%, TDP1 cell CPT 12µM* and TDP1 inh 5%.
`O=C(Cc1ccsc1)NNC(=O)c1ccccc1Cl` gave DT40 TDP1 no CPT 0%, IL-1B inflam inh 23, TGFb SMAD3 inh -1%, HepG2 tox 1%, TDP1 cell CPT 0% and TDP1 inh -4%.
`CN(C)c1ccc(/C=C2/NC(=O)NC2=O)cc1` gave DT40 TDP1 no CPT inconclusive, IL-1B inflam inh -7, TGFb SMAD3 inh 13%, HepG2 tox 0%, TDP1 cell CPT -18% and TDP1 inh 3%.
Screening O=CNc1cc(-c2ccc(C(=O)NC3CC3)cc2)cn2c(-c3ccc(F)cc3)cnc12 returned DT40 TDP1 no CPT 23µM*, IL-1B inflam inh -78*, TGFb SMAD3 inh -24%, HepG2 tox -10% and TDP1 cell CPT 23µM*.
Screening CCOc1ccc2[nH]cc(C(=O)NCCCN3CCOCC3)c(=O)c2c1 returned DT40 TDP1 no CPT -12%, IL-1B inflam inh 17, TGFb SMAD3 inh 4%, HepG2 tox 10%, TDP1 cell CPT 19% and TDP1 inh 0%.
Screening CC(=O)Nc1ccc(N(CC(O)Cn2c3ccccc3c3ccccc32)S(=O)(=O)c2ccc(C)cc2)cc1 (configuration not stated) returned DT40 TDP1 no CPT inconclusive, IL-1B inflam inh -55*, TGFb SMAD3 inh 14µM*, HepG2 tox -49%, TDP1 cell CPT inconclusive and TDP1 inh -1%.
For COc1c(O)c(O)cc2c1oc1c3ccccc3oc(=O)c21 the results were TDP1 inh 4%.
COc1ccc(NC(=O)/C(C#N)=C/c2ccc(OCc3ccccc3F)cc2)cc1 was read as DT40 TDP1 no CPT -7%, IL-1B inflam inh 3, TGFb SMAD3 inh 4%, HepG2 tox 0%, TDP1 cell CPT 4% and TDP1 inh 0%.
For Cc1cc(C)c(Cn2c(=O)n(CCC(=O)NCCc3ccccc3)c(=O)c3ccccc32)c(C)c1 the results were DT40 TDP1 no CPT -16%, TGFb SMAD3 inh inconclusive, HepG2 tox -1%, TDP1 cell CPT -22% and TDP1 inh -2%.
Screening CN(C)S(=O)(=O)c1ccc(C(=O)Nc2cccnc2)cc1 returned DT40 TDP1 no CPT -21%, IL-1B inflam inh -19, TGFb SMAD3 inh 14%, HepG2 tox -30%, TDP1 cell CPT 4% and TDP1 inh 7%.
Screening CCCS(=O)(=O)N1CCN(CC2CC3C=CC2C3)CC1 (configuration not stated) returned DT40 TDP1 no CPT 5.8µM*, IL-1B inflam inh 21, TGFb SMAD3 inh 15%, HepG2 tox -52%, TDP1 cell CPT -8% and TDP1 inh -4%.
For O=C(c1cccc([N+](=O)[O-])c1)N1CCN(c2ccc(Nc3ccccc3)nn2)CC1 the results were DT40 TDP1 no CPT 21µM*, TGFb SMAD3 inh inconclusive, HepG2 tox 4%, TDP1 cell CPT inconclusive and TDP1 inh 5%.
Screening c1ccc(Oc2ccccc2-c2cc(NCCc3cccnc3)n3nccc3n2)cc1 returned DT40 TDP1 no CPT inconclusive, IL-1B inflam inh 17, TGFb SMAD3 inh -3%, HepG2 tox -24% and TDP1 cell CPT 18µM*.
Screening CCCCCN(C(=O)CCC(=O)OCC(=O)c1c(C)cc(C)cc1C)c1c(N)n(CCCC)c(=O)[nH]c1=O returned DT40 TDP1 no CPT inconclusive, IL-1B inflam inh -77*, TGFb SMAD3 inh -6%, HepG2 tox 6% and TDP1 cell CPT inconclusive.
For Cc1ccc(C)c(Nc2cc(C(=O)NCCCN(C)C3CCCCC3)c3ccccc3n2)c1 the results were DT40 TDP1 no CPT 15µM*, TGFb SMAD3 inh -5%, HepG2 tox -54%, TDP1 cell CPT inconclusive and TDP1 inh 7%.
For CCOC(=O)c1ccc(NC(=O)COc2ccc(CNCCO)cc2OCC)cc1 the results were DT40 TDP1 no CPT -8%, IL-1B inflam inh -102*, TGFb SMAD3 inh inconclusive, HepG2 tox -15%, TDP1 cell CPT 7% and TDP1 inh 3%.
CCOc1ccccc1/C=C/c1cc(C(=O)O)c2ccccc2n1 was read as DT40 TDP1 no CPT inconclusive, IL-1B inflam inh -4, TGFb SMAD3 inh 2%, HepG2 tox -9%, TDP1 cell CPT -25% and TDP1 inh 1%.
CN(C)S(=O)(=O)c1ccc(NC(=O)CSc2ncnc3ccccc23)cc1 was read as DT40 TDP1 no CPT inconclusive, IL-1B inflam inh -102*, TGFb SMAD3 inh -28%, HepG2 tox -24%, TDP1 cell CPT -27% and TDP1 inh 1%.
`CN(C)NC(=S)NC(=O)C12CC3CC(CC(C3)C1)C2` gave DT40 TDP1 no CPT 8.2µM*, IL-1B inflam inh 0, TGFb SMAD3 inh 1%, HepG2 tox -11%, TDP1 cell CPT 4.1µM* and TDP1 inh 4%.
For Cc1ccc(OCc2ccc(-c3nc(C#N)c(NCc4ccccc4Cl)o3)o2)cc1 the results were DT40 TDP1 no CPT inconclusive, TGFb SMAD3 inh inconclusive, HepG2 tox -62%, TDP1 cell CPT inconclusive and TDP1 inh 5%.
`COc1ccc(-c2sc(Nc3ccccc3)n[n+]2-c2ccccc2)cc1Br` gave DT40 TDP1 no CPT 15µM*, IL-1B inflam inh inconclusive, TGFb SMAD3 inh -22%, HepG2 tox -6% and TDP1 cell CPT 23µM*.
For O=C(Nc1nnc([C@H]2C[C@H](O)[C@@H](CO)O2)s1)c1ccc(Oc2ccccc2)cc1 the results were DT40 TDP1 no CPT inconclusive, IL-1B inflam inh 0, TGFb SMAD3 inh 3%, HepG2 tox -20% and TDP1 cell CPT inconclusive.
`COc1ccc(COC(=O)C2=C(C)NC(=O)NC2c2ccccc2OC(C)C)cc1` (configuration not stated) gave DT40 TDP1 no CPT 18µM*, IL-1B inflam inh -10, TGFb SMAD3 inh 10%, HepG2 tox -2% and TDP1 cell CPT -29%.
O=C1C(O)CCN1Cc1ccccc1 (configuration not stated) was read as DT40 TDP1 no CPT -11%, IL-1B inflam inh -14, TGFb SMAD3 inh 11%, HepG2 tox 2% and TDP1 cell CPT -14%.
Screening O=C(O)C1OC(Oc2c(-c3ccc(O)c(O)c3)oc3cc(O)cc(O)c3c2=O)C(O)C(O)C1O (configuration not stated) returned DT40 TDP1 no CPT 13µM*, IL-1B inflam inh 24, TGFb SMAD3 inh -11%, HepG2 tox -42%, TDP1 cell CPT inconclusive and TDP1 inh -14%.
CC(=O)Nc1ccc(C(=O)Cn2c3[n+](c4c(F)c(F)ccc42)CCCCC3)cc1 was read as DT40 TDP1 no CPT -1%, IL-1B inflam inh 30, TGFb SMAD3 inh 6%, HepG2 tox -13%, TDP1 cell CPT 1% and TDP1 inh 3%.
